Source: PubChem BioAssay
Yp Topo-I inh: Y. pestis Topo-I inhibition via cleavage products | Y. pestis Topo-I cleavage product accumulation, plate reader | activity, % at 10 µM | hit rate 0.064% among 360,000; in the data active means activity above about 50%, passing the limit was not always enough
PrPC surface inh: inhibitors of human cell surface prion protein PrPC. TR-FRET read-out. inhibition, % at 13.8 µM. hit rate 0.43% among 370,000. AID 720596; in the data active means inhibition above about 24%; further: 0% = median of the test wells and 100% = reference compound wells
PrP UTR inh: inhibition of PrP 5' UTR reporter expression; hit rate 0.35% among 340,000; cell-based PrP 5' UTR mRNA reporter, plate reader; inhibition, % (concentration not given with the values); in the data active means inhibition above about 52%; further: 0 = median of the neutral control wells
SSB-PriA inh: K. pneumoniae PriA-SSBct interaction inhibition | inhibition, % at 33 µM | hit rate 0.6% among 430,000 | AlphaScreen SSBct-PriA binding, biotinylated peptide; in the data active means inhibition mostly above about 37%, no sharp cut-off; inactive means mostly below about 20%;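 further: plate controls were negative control peptide for no effect and reference peptide for full effect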
PfHsp40 rescue: rescue of PfHsp40-mediated yeast toxicity. growth rescue, % at 12.5 µM. hit rate 0.68% among 340,000. AID 504582. S. cerevisiae expressing PfHsp40, growth rescue, ATP luminescence; in the data active means growth rescue above about 28%, passing the limit was not always enough;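 further: yeast W303a lacking pdr1 and pdr3 grown in galactose medium; growth measured after three days at 30 °C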
BJeLR lethal: kills HRASV12-expressing BJeLR cells. BJeLR (HRASV12) viability, CellTiter-Glo ATP luminescence, 48 h. inhibition, % (concentration not given with the values). hit rate 0.17% among 300,000; in the data active means inhibition above about 50%
Starred values were filed as active, the others as inactive; / = no result given; + = active, no number; ! = repeats disagree. Rows were chosen to be rich in hits. Some 1.7% of all compounds tested hit in one or more screens of this group.

SMILES	Yp Topo-I inh	PrPC surface inh	PrP UTR inh	SSB-PriA inh	PfHsp40 rescue	BJeLR lethal
O=C(NCc1cnn2ccccc12)c1c[nH]c2ccccc12	/	/	/	-2.0	/	/
COc1cnc(-c2ccccn2)nc1OC	/	/	/	112.0*	/	/
O=C(NN=Cc1cc(O)ccc1Br)c1cccnc1	/	/	/	45.6*	/	/
CCN(CC)C(=NO)NC(=O)NS(=O)(=O)c1ccc(C)cc1	/	/	/	-7.0	/	/
CN1\C(=C/C=C/C=C/C=[N+](C)C)C(C)(C)c2ccccc21	+	6.8	-0.8	/	0.8	13.1
CCc1c(C)c(C#N)c2nc3ccccc3n2c1Cl	/	/	/	/	/	128.5*
COc1ccc2[nH]c(=O)c(CN(CCO)S(=O)(=O)c3c(C)ccc4nsnc34)cc2c1	-0.3	-24.0	-9.0	-0.3	-1.9	-1.9
CCOC(=O)[C@]12Cc3ccc(C)cc3[C@H]1N(C1CCCCC1)C(=O)c1cc(OC)ccc12	/	35.6*	/	/	/	/
O=C(CSc1nc2c(c(=O)n1-c1ccc(OC(F)(F)F)cc1)SCC2)Nc1ccccc1F	/	/	/	-3.0	/	/
O=C1c2ccccc2CCCC12N=NCC2c1cccc2ccccc12 (stereo not given)	5.1	3.6	-5.7	-8.4	108.6*	-6.1
COc1cc2nc(Cl)sc2cc1OC	/	/	/	-6.0	/	/
COc1ccc(C2Cc3cc(C(=O)Nc4ncc(Cc5ccc(F)cc5)s4)ccc3C(=O)O2)cc1 (stereo not given)	/	/	/	-3.0	/	/
Cc1nc2ccc(NC(=O)c3cccs3)cc2c(=O)n1Cc1ccc(Cl)cc1	3.9	5.5	-22.4	-7.8	30.7*	-2.8
Cc1cccc(-c2csc(C(=O)NCc3cccs3)c2-n2cccc2)c1	/	/	/	-11.0	/	/
CC1=C(SCCC#N)S/C(=C2\SC(C)=C(SCCC#N)S2)S1	-3.2	-5.5	-15.5	54.1*	-0.7	-10.6
Cn1c(=O)c2c(SC3CCCC3)nc(-c3cccs3)nc2n(C)c1=O	/	/	/	-27.0	/	/
CCC(CO)Oc1cc(NCc2ccc(Cl)cc2Cl)c2ncn(C(C)C)c2c1 (stereo not given)	31.0	13.9	-18.3	39.0*	0.0	/
Cc1ccc(-n2c(O)c(C=NNc3ccc(S(=O)(=O)N4CCOCC4)cc3[N+](=O)[O-])c3ccccc3c2=O)c(C)c1	/	/	/	1.4	/	/
CCOc1ccc(NC(=O)c2snnc2C)c([N+](=O)[O-])c1	/	/	/	52.0*	/	/
O=C(NCC#CCOc1ccc2c(c1)OCO2)Nc1cccs1	/	/	/	-4.0	/	/
CCc1ccc2nc(N(Cc3ccccc3)C(=O)c3ccno3)sc2c1	/	/	/	0.0	/	/
CCN1C(=O)CCc2cc(NC(=O)c3ccccc3SC(F)F)ccc21	/	/	/	-9.0	/	/
NC(=NOC(=O)c1cc(-c2ccccc2)nc2ccccc12)c1cccnc1	/	/	/	-25.0	/	/
CSc1nsc2nc(=O)c(/C=C3\C(C)=Nc4ccc(C)cc43)c(N)n12	-12.0	-3.7	5.5	/	-0.6	-2.3
CCN(CC)c1ccc(C=NNC(=O)OC)c(O)c1	/	/	/	15.5	/	/
SMILES	Yp Topo-I inh	PrPC surface inh	PrP UTR inh	SSB-PriA inh	PfHsp40 rescue	BJeLR lethal
O=[N+]([O-])c1ccccc1Nc1cccc(F)c1	3.0	-4.1	-23.9	48.7*	-0.7	/
S=C(Nc1ccccn1)c1ccccn1	-5.1	-3.9	-69.2	80.6*	-0.6	4.7
CON=Cc1ccc(Sc2ccccc2)c([N+](=O)[O-])c1	/	/	/	54.5*	/	/
O=[N+]([O-])c1cc([N+](=O)[O-])c2cccnc2c1Cl	/	/	/	81.0*	/	/
CC1Oc2cc3c(-c4c(O)cc(O)c5c(O)c6c(cc45)OC(C)C(C)C6=O)c(O)cc(O)c3c(O)c2C(=O)C1C (stereo not given)	-51.6	/	38.7	3.3	76.5*	0.4
COc1ccc(NC(=S)Nc2ccc3nccnc3c2)cc1	-5.7	-26.6	-39.9	77.3*	0.7	-21.8
COc1ccc(C2NCCc3c2[nH]c2ccccc32)cc1CN1CCc2cc(OC)c(OC)cc2C1C (stereo not given)	-8.0	/	-22.4	43.5*	0.4	8.0
O=[N+]([O-])c1cccc(S(=O)(=O)NCCCn2ccnc2)c1	27.9	-12.2	-30.4	52.9*	-0.9	-2.3
Cc1ccc(C(=O)COC(=O)CSc2cccc3cccnc23)c(C)c1	36.3	6.4	-11.3	77.8*	3.0	10.6
O=S(=O)(Cc1ccccc1F)Nc1cnc2ccnn2c1	/	/	/	-2.0	/	/
O=c1[nH]c(-c2ccccc2)cn1C1CCN(Cc2ccc(-c3nc4ccc(Br)cc4nc3-c3ccccc3)cc2)CC1	/	31.4*	/	/	/	/
c1ccc(-c2sc3ccccc3c2-c2ccc(OCCN3CCOCC3)cc2)cc1	-11.4	/	-10.6	11.2	1.3	/
CC(C)COCc1ccc(O)c2ncccc12	-15.5	-2.2	17.1	84.3*	/	28.8
C(=N\N1CCOCC1)/c1ccsc1	-0.8	2.3	-7.3	/	93.7*	6.5
c1ccc(-c2nc([P+](c3ccccc3)(c3ccccc3)c3ccccc3)c(N3CCCCCC3)o2)cc1	/	/	/	37.0*	/	/
CC(=O)Nc1ccc(SCC(=O)c2c(N)n(Cc3ccccc3)c(=O)n(C)c2=O)cc1	6.2	0.8	-8.7	2.2	0.3	2.3
CC1CCC2(CC1)NC(=O)N(CC(=O)N1CCc3ccccc3C1)C2=O (stereo not given)	4.4	-1.5	-43.3	3.2	1.3	1.2
O=C(/C=C/c1ccco1)NC(=S)NNC(=O)c1cnccn1	/	/	/	65.6*	/	/
C=CC(=O)Nc1cccc(Nc2nc(N[C@H]3CC[C@H](N(C)C)CC3)nc3c2ncn3C(C)C)c1	-15.3	/	71.2*	/	-1.4	/
CCN1C(=O)/C(=C/c2ccc(N(C)C)cc2)SC1=NS(=O)(=O)c1cccs1	/	/	/	0.0	/	/
CCOc1ccc(-c2nc(C#N)c(N3CCCCCC3)o2)cc1	35.8	-3.1	-23.8	93.2*	5.5	0.6
CC(NC(=O)COC(=O)/C=C/c1ccc(Cl)cc1)c1ccccc1 (stereo not given)	16.1	6.6	-13.0	-11.4	31.5*	8.5
CCCCCCCSc1cc(OC)c(CCN(C)C)cc1OC	-8.0	-4.9	0.0	49.5*	-0.6	11.5
C=C1C(=O)O[C@H]2[C@H]1[C@H](OC(=O)/C(C)=C\C)C[C@]1(CO1)[C@@H]1[C@H](OC(C)=O)C=C(C)[C@]21O	6.6	0.6	-16.9	-13.8	-0.8	/
O=C(C[C@@H]1C/C=C\CCCC(=O)OC[C@@H](c2ccccc2)NC1=O)NCCO	1.9	2.2	-14.3	-10.1	0.5	/
SMILES	Yp Topo-I inh	PrPC surface inh	PrP UTR inh	SSB-PriA inh	PfHsp40 rescue	BJeLR lethal
O=c1/c(=C/c2ccc(O)cc2)sc2nc(-c3ccccc3)c(-c3ccccc3)n12	/	/	/	-3.4	/	/
COc1cccc(NC(=O)Cn2cc(-c3nnc(-c4ccccc4)o3)c3ccccc32)c1	/	/	/	-5.0	/	/
O=C(CC(c1ccccc1)c1ccccc1)Nc1ccc(Cl)cn1	4.6	28.6*	-24.3	-23.4	6.0	6.4
CCc1ccc(N2C(=O)C3N=NN(c4cccc(OC)c4)C3C2=O)cc1 (stereo not given)	/	/	/	-3.0	/	/
CCN1CCN(c2nc(-c3ccccn3)nc3ccccc23)CC1	17.0	-16.2	-9.9	-7.8	-1.6	0.4
O=[N+]([O-])c1ccccc1-c1cc(-c2cc(Cl)ccc2O)n[nH]1	-21.5	-14.3	-45.5	23.8	144.5*	2.7
Cc1cccc(CS(=O)(=O)c2nnc([C@H](Cc3ccccc3)NC(=O)OC(C)(C)C)o2)c1	3.5	/	/	6.5	373.4*	-16.0
Cc1csc2nc(O)c(C(=O)NCCC3=CCCCC3)c(=O)n12	5.7	2.4	-8.5	-12.8	15.1	0.2
Cn1ccc(C(=O)Nc2nc(-c3cc4ccccc4oc3=O)cs2)n1	/	/	/	-14.0	/	/
Cc1ccccc1-n1ncc2c([N+](=O)[O-])cc([N+](=O)[O-])cc21	-10.5	-20.6	-24.0	63.9*	0.0	-6.9
CCOC(=O)[C@]12Cc3cc(C)ccc3[C@H]1N(CCC(=O)OC)C(=O)c1ccccc12	/	11.0	/	/	/	/
